Screening results from PubChem.
IDE cell activ: IDE (human) activation, cell-based; HEK cells, FAbeta-B cleavage, fluorescence polarization; 0% vehicle, 100% cell-free pure enzyme wells; activation, % at 5.96 µM; hit rate 0.073% among 340,000; AID 493087;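 active means activation above the mean of all tested compounds plus 3 SD, set per screening campaign, cut at about 17% in these data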
Target sequence (P14735 whole entry, looked up): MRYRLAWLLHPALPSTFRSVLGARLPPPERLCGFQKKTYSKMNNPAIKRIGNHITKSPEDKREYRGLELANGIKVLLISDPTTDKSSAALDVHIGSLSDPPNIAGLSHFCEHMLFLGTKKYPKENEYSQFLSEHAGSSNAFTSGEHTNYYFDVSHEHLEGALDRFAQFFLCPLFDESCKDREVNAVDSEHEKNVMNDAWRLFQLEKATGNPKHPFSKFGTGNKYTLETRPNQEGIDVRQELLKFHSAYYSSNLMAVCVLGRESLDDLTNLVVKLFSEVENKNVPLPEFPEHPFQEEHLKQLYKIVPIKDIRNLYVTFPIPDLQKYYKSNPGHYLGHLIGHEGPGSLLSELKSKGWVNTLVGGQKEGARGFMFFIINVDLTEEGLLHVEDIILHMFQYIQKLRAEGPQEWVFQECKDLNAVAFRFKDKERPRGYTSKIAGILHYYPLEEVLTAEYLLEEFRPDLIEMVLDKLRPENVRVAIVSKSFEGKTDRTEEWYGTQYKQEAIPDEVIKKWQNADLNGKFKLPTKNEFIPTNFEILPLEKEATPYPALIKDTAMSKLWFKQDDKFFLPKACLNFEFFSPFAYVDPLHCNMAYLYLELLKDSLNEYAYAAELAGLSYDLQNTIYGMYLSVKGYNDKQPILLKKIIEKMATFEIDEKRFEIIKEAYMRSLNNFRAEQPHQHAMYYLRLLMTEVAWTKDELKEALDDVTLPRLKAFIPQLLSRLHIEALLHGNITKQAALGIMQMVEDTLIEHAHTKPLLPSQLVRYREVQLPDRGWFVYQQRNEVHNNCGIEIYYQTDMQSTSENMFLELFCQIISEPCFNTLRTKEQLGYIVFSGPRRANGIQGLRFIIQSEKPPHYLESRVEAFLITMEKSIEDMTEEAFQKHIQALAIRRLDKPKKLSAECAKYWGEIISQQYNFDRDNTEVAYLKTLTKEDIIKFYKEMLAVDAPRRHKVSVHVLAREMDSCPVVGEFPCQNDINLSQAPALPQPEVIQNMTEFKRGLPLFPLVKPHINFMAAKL
RTF Ca sens inh: cardiac RTF calcium desensitization | IANBD-labeled cardiac RTF, Ca2+ fluorescence | inhibition, % at 7.15 µM | hit rate 0.12% among 340,000 | AID 493244;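 active means inhibition above the mean inhibition of all tested compounds plus 3 SD, cut at about 17% in these data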;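 further: assay run at fixed EC70 calcium of 1.6 mM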
CRFR2-BP antag: blocks CRF-induced signaling of the CRF-BP/CRF-R2 complex. HEK293 CRF-R2/CRF-BP, CRF-induced calcium fluorescence. inhibition, % at 11.8 µM. hit rate 0.59% among 350,000. AID 588475;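 active means inhibition of the ligand-induced calcium signal above about 50% at the single tested concentration, limit read from the data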
IDE inh: inhibits human insulin-degrading enzyme in HEK cells; P14735; FAbetaB cleavage, fluorescence polarization; inhibition, % at 5.59 µM; hit rate 0.41% among 320,000; AID 434962;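 active means percent inhibition above the average of all tested compounds plus 3 SD, set per screening campaign, cut at about 16% in these data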;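 further: IDE supplied by intact live HEK cells; FP after avidin binding of uncleaved biotin substrate so inhibition keeps polarization high; 0% = DMSO wells and 100% = 60 µM reference IDE inhibitor Ii1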
cardiac RTF act: increases calcium sensitivity of human cardiac regulated thin filaments. P19429+P45379. IANBD-labeled TnC RTF fluorescence at EC20 calcium; 0% EC20 calcium, 100% full calcium. activation, % at 7.2 µM. hit rate 0.24% among 340,000;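 active means activation above the mean over all tested compounds plus 3 SD, cut at about 30% in these data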;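 further: rise in fluorescence read as greater calcium sensitivity of cardiac thin filaments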
CRFBP-R2 agonist: agonists of human CRF-binding protein/CRF-R2 receptor complex | activation, % at 13.2 µM | hit rate 0.46% among 350,000 | HEK293 CRF-R2/CRF-BP, calcium dye fluorescence (FLIPR); percent of saturating CRF peptide response;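 active means activation of at least 50%, plus an integration ratio under a set limit after plate pattern correction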;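 further: plate controls were neutral control wells without compound for no effect and CRF at EC100 for full effect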
The depositor's hits bear a star; / = not tested or not shown. Rows were chosen to be rich in hits. Some 1.5% of all compounds tested hit in one or more screens of this group.

SMILES | IDE cell activ | RTF Ca sens inh | CRFR2-BP antag | IDE inh | cardiac RTF act | CRFBP-R2 agonist
CCCP(=O)(CC(=O)N(CC)CC)c1ccccc1 (centres undefined) | 3.1 | -11.3 | 57.7* | 0.9 | -0.4 | 2.9
CCCn1c(N/N=C\C=C\c2ccccc2)nc2c1c(=O)[nH]c(=O)n2C | -1.9 | 3.5 | 2.5 | 16.4* | 0.1 | 0.4
COC(=O)c1ccc(CSc2nc3c(c(=O)n2-c2ccc(Br)cc2)SCC3)o1 | 3.1 | 0.4 | 61.3* | -0.7 | 0.3 | -1.0
Cc1ccc(SCCSc2nc(C)cc(=O)[nH]2)cc1 | -12.4 | 4.4 | 4.5 | 7.2 | -2.0 | -0.2
O=C(NCC1CCCCC1)c1cccc(S(=O)(=O)N2CCCC2)c1 | 0.2 | -0.4 | 7.6 | 2.3 | 2.6 | 0.6
COc1cccc(NC(=O)CCC2CCN(C(=O)c3ccc(C(C)=O)s3)CC2)c1 | 2.6 | 4.7 | 26.1 | -0.9 | 5.2 | 0.3
COc1cccc(CNC2CCCC2)c1 | 1.0 | -5.4 | 0.6 | 0.5 | -1.7 | -2.0
O=c1ccc2cc3c([nH]c4ccc(Br)cc43)oc-2c1O | -21.6 | 24.0* | / | 9.6 | -31.5 | /
Cc1ccc(S(=O)(=O)N(C)CC(=O)NCCCc2ccccc2)cc1 | 0.6 | -5.5 | -46.0 | 0.4 | 7.2 | 61.4*
COc1ccc(CCNC(=O)c2cccc3c2C(=O)N(C2CCCCC2)C3)cc1OC | 4.3 | -7.0 | 74.2* | 2.6 | -0.1 | -1.9
Cc1cc(C(=O)NNC(=O)C(CCC(N)=O)NS(=O)(=O)c2ccc(Cl)cc2)c(C)o1 (centres undefined) | 2.8 | 0.9 | 67.4* | 7.6 | 0.8 | -0.4
Cc1cc(C)cc(N(C(=O)c2nsc(Cl)c2Cl)C(C(=O)NC2CCCC2)c2ccc(O)cc2)c1 (centres undefined) | 5.2 | -0.7 | 72.7* | -1.3 | -5.0 | -2.1
CCOc1ccc(-c2cc(N3C(=O)Nc4ccccc4N3O)n[nH]2)cc1 | -3.3 | -11.8 | 5.6 | -2.9 | -1.5 | -1.2
Cc1ccc(C(=O)/C=C/c2ccc3ncccc3c2)cc1 | -1.7 | 7.3 | 0.6 | -0.7 | 4.0 | -2.7
O=c1c2[nH]c3ccccc3c2ncn1CCC1=CCCCC1 | 0.9 | -6.0 | -9.3 | -4.6 | 0.5 | -0.8
Cc1ccccc1C(=O)NCC(=O)OC1CCCCC1=O (centres undefined) | 2.5 | -10.8 | 67.8* | -5.5 | -1.5 | 4.8
CCOc1cc(/C=N/NC(=O)c2ccccc2OCc2ccc(F)cc2)ccc1O | 6.8 | -7.0 | 55.7* | 1.8 | 1.0 | -0.8
CSc1nc(-c2ccc(N(C)C)cc2)c(C#N)c(=O)n1C | -8.2 | -5.8 | -28.8 | 6.9 | 2.4 | 62.0*
Oc1ccccc1N=Cc1c(O)ccc2ccccc12 | -2.3 | -26.4 | -112.5 | / | 3.1 | 122.8*
O=[N+]([O-])c1cccc(C=NNc2ccc3ccccc3n2)c1O | 4.8 | 2.4 | 77.8* | / | -5.6 | -1.0
CCOc1ccc(C(=O)CCC(=O)Nc2cccc(S(=O)(=O)N3CCCCC3)c2)cc1 | -3.8 | -8.2 | 0.5 | 4.4 | 1.9 | 1.5
O=C(Cc1ccc(-n2c(=O)[nH]c3ccsc3c2=O)cc1)N1CCN(c2ccc(Cl)cc2)CC1 | -14.7 | -15.4 | 7.7 | 21.1* | -2.5 | 0.6
O=C(O)CN1C(=O)/C(=C/C=C/c2ccccc2)SC1=S | 3.2 | -5.0 | 1.2 | 3.2 | -3.8 | 2.7
CNc1c(NS(=O)(=O)c2ccc(CC(C)C)cc2)c(=O)oc2ccccc12 | -1.6 | 6.5 | 3.4 | 1.4 | -1.6 | 2.1
NC(=S)N/N=C/c1ccccc1OC(=O)/C=C/c1ccccc1 | 4.4 | 2.6 | 124.2* | -0.5 | -3.8 | -1.1
N#C/C(=C/c1ccc(Sc2nc3ccccc3[nH]2)o1)c1ccccc1F | 3.2 | 2.0 | 12.8 | -1.5 | 5.1 | -1.5
CCOC(=O)c1c(C)[nH]c(O)c1C=Nc1ccc(Cl)cc1 | 0.0 | -4.0 | -32.6 | -0.7 | 5.1 | 17.5
CCN(C(=O)CSc1nnc(SC)s1)c1c(N)n(Cc2ccccc2)c(=O)[nH]c1=O | -4.2 | -8.8 | 3.2 | -4.4 | 3.4 | 0.3
CN(C)S(=O)(=O)c1cccc(NC(=O)CSc2ncnc3ccccc23)c1 | -8.8 | -27.9 | -4.8 | 4.1 | 2.8 | -0.3
